Source: PubChem BioAssay (NCATS)
Inconclusive results are not listed. Where a call stands in place of a potency, no number is given. Activity calls are given as the source filed them. Calls come from the whole dose curve; as a rule, active = well fitted inhibition curve with a large enough effect; inconclusive = small, poorly fitted or top-dose-only effect; inactive = flat fitted curve, though single readings scatter.

System: CP250
Assay: qHTS profiling for inhibitors of Plasmodium falciparum proliferation (AID 504749); note: nearly all actives have a fitted effect of over 60% in size
Settings: P. falciparum in erythrocytes, SYBR Green DNA, 72 h; series mostly up to 28.7 µM
Outline: (§1)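 P. falciparum-infected erythrocytes (0.3% parasitemia, 2.5% hematocrit final) were exposed to compounds for 72 h at 37 C in 5% CO2, then lysed with SYBR Green buffer overnight at room temperature; parasite DNA fluorescence was normalized to artemisinin and DMSO controls.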
Potency is the fitted concentration of half-maximal effect.

Q: For `c1ccc(CNCCNCc2ccccc2)cc1`, which Potency is on record?
A: The Potency was “inactive”.

Q: `CN(C)C(=S)SC(=S)N(C)C` was tested. Which Potency did it give?
A: The Potency was 11.2 µM (active).

Q: How did the Potency turn out when `CCCCCCCCCCOCC(O)CN` (centres undefined) was run?
A: Its Potency is “inactive”.

Q: Which Potency does the source give for `CCOC(=O)COc1ccc2c(C)c(CCN(CC)CC)c(=O)oc2c1Cl` here?
A: Its Potency is “inactive”.

Q: `Clc1ccc2c(c1)CCc1cccnc1C2=C1CCNCC1` was tested. Which Potency did it give?
A: The Potency was “inactive”.

Q: With `CC(C)NC[C@@H](O)COc1cccc2ccccc12` as the compound, how does the Potency read?
A: Its Potency is “inactive”.

Q: For `C#C[C@]1(O)CC[C@H]2[C@@H]3CCc4cc(OC5CCCC5)ccc4[C@H]3CC[C@@]21C`, which Potency is on record?
A: Its Potency is “inactive”.

Q: For `OC(CCN1CCCCC1)(c1ccccc1)c1ccccc1`, which Potency is on record?
A: The Potency was “inactive”.

Q: How did the Potency turn out when `CC/C(=C(/CC)c1ccc(O)cc1)c1ccc(O)cc1` was run?
A: The Potency was “inactive”.

Q: For `CN(C)CC/C=C1\c2ccccc2Sc2ccc(Cl)cc21`, which Potency is on record?
A: Its Potency is “inactive”.

Q: `O=c1c(-c2ccccc2)c1-c1ccccc1` was tested. Which Potency did it give?
A: Its Potency is 11.2 µM (active).

System: CP252
Assay: as above
Settings: P. falciparum in erythrocytes, SYBR Green DNA, 72 h; series mostly up to 28.7 µM
Outline: as §1

Q: `CCCCc1nc(Cl)c(CO)n1Cc1ccc(-c2ccccc2-c2nn[nH]n2)cc1` was tested. Which Potency did it give?
A: Its Potency is 10 µM (active).

Q: How did the Potency turn out when `COc1cc2c(cc1OC)C(=O)C(CC1CCN(Cc3ccccc3)CC1)C2` (centres undefined) was run?
A: Its Potency is “inactive”.

Q: With `CN1CCN(CCCN2c3ccccc3Sc3ccc(S(=O)(=O)N(C)C)cc32)CC1` as the compound, how does the Potency read?
A: The Potency was “inactive”.

Q: Which Potency does the source give for `C#C[C@]1(O)CC[C@H]2[C@@H]3CCc4cc(OC5CCCC5)ccc4[C@H]3CC[C@@]21C` here?
A: The Potency was “inactive”.

Q: With `CCCCCCCCCCCCCCCC[N+](C)(C)CCN(Cc1ccc(OC)cc1)c1ncccn1` as the compound, how does the Potency read?
A: Its Potency is “inactive”.

Q: `CC/C(=C(/CC)c1ccc(O)cc1)c1ccc(O)cc1` was tested. Which Potency did it give?
A: Its Potency is “inactive”.

Q: With `c1ccc(-c2ccc(C(c3ccccc3)n3ccnc3)cc2)cc1` (centres undefined) as the compound, how does the Potency read?
A: Its Potency is 10 µM (active).

System: CP256
Assay: as above
Settings: P. falciparum in erythrocytes, SYBR Green DNA, 72 h; series mostly up to 28.7 µM
Outline: as §1

Q: With `CN(C)C(=S)SC(=S)N(C)C` as the compound, how does the Potency read?
A: Its Potency is 10 µM (active).

Q: With `COc1cc2c(cc1OC)C(=O)C(CC1CCN(Cc3ccccc3)CC1)C2` (centres undefined) as the compound, how does the Potency read?
A: Its Potency is “inactive”.

Q: Which Potency does the source give for `CCN(CC)CCNC(=O)COc1ccc(Cl)cc1` here?
A: The Potency was “inactive”.

Q: Which Potency does the source give for `Clc1ccc2c(c1)CCc1cccnc1C2=C1CCNCC1` here?
A: Its Potency is “inactive”.

Q: `CCCCCCCCCCCCCCCC[N+](C)(C)CCN(Cc1ccc(OC)cc1)c1ncccn1` was tested. Which Potency did it give?
A: Its Potency is “inactive”.

Q: For `O=C(CCCN1CCC(O)(c2ccc(Br)cc2)CC1)c1ccc(F)cc1`, which Potency is on record?
A: The Potency was “inactive”.

Q: `O=C(Nc1ccc(Oc2ccc(Cl)cc2)c(Cl)c1)c1cc(I)cc(I)c1O` was tested. Which Potency did it give?
A: Its Potency is “inactive”.

Q: `CC(C)N=C(N)/N=C(\N)Nc1ccc(Cl)cc1` was tested. Which Potency did it give?
A: The Potency was 0.708 µM (active).

System: CP260
Assay: as above
Settings: P. falciparum in erythrocytes, SYBR Green DNA, 72 h; series mostly up to 28.7 µM
Outline: as §1

Q: Which Potency does the source give for `CCCCCCCCCCCCCCNCCO` here?
A: The Potency was 4.47 µM (active).

Q: Which Potency does the source give for `C[C@@H]1CN(CCCn2c3ccccc3c3ccccc32)C[C@H](C)N1` here?
A: The Potency was 11.2 µM (active).

Q: For `CN(C)C(=S)SC(=S)N(C)C`, which Potency is on record?
A: Its Potency is 10 µM (active).

Q: Which Potency does the source give for `CO/N=C1\CN(c2nc3c(cc2F)c(=O)c(C(=O)O)cn3C2CC2)CC1CN` (centres undefined) here?
A: Its Potency is 7.94 µM (active).

Q: With `COc1cc2c(cc1OC)C(=O)C(CC1CCN(Cc3ccccc3)CC1)C2` (centres undefined) as the compound, how does the Potency read?
A: Its Potency is “inactive”.

Q: For `CCCCCCCCCCOCC(O)CN` (centres undefined), which Potency is on record?
A: The Potency was “inactive”.

Q: For `CCOC(=O)COc1ccc2c(C)c(CCN(CC)CC)c(=O)oc2c1Cl`, which Potency is on record?
A: Its Potency is “inactive”.

Q: Which Potency does the source give for `CCN(CC)CCOc1ccc(C(O)(Cc2ccc(Cl)cc2)c2ccc(C)cc2)cc1` (centres undefined) here?
A: The Potency was 11.2 µM (active).

Q: For `CC(C)NC[C@@H](O)COc1cccc2ccccc12`, which Potency is on record?
A: Its Potency is 12.6 µM (active).

Q: `NC(CS)C(=O)O` (centres undefined) was tested. Which Potency did it give?
A: Its Potency is 8.91 µM (active).

Q: Which Potency does the source give for `CN(C)CCOc1ccccc1Cc1ccccc1` here?
A: Its Potency is 2.51 µM (active).

Q: How did the Potency turn out when `C#C[C@]1(O)CC[C@H]2[C@@H]3CCc4cc(OC5CCCC5)ccc4[C@H]3CC[C@@]21C` was run?
A: The Potency was “inactive”.

Q: Which Potency does the source give for `O=C(CCCN1CCC(O)(c2ccc(Br)cc2)CC1)c1ccc(F)cc1` here?
A: Its Potency is 3.55 µM (active).

Q: `CC(=O)N/N=C/c1ccc([N+](=O)[O-])o1` was tested. Which Potency did it give?
A: Its Potency is 7.94 µM (active).

Q: How did the Potency turn out when `CN(C)CC/C=C1\c2ccccc2Sc2ccc(Cl)cc21` was run?
A: The Potency was 8.91 µM (active).

Q: How did the Potency turn out when `O=c1c(-c2ccccc2)c1-c1ccccc1` was run?
A: Its Potency is 8.91 µM (active).

System: CP262
Assay: as above
Settings: P. falciparum in erythrocytes, SYBR Green DNA, 72 h; series mostly up to 28.7 µM
Outline: as §1

Q: How did the Potency turn out when `CCCCc1nc(Cl)c(CO)n1Cc1ccc(-c2ccccc2-c2nn[nH]n2)cc1` was run?
A: Its Potency is “inactive”.

Q: For `CCCCCCCCCCCCCCNCCO`, which Potency is on record?
A: The Potency was “inactive”.

Q: `CCCOC(C(=O)OC1CCN(C)CC1)(c1ccccc1)c1ccccc1` was tested. Which Potency did it give?
A: Its Potency is “inactive”.

Q: `c1ccc(CNCCNCc2ccccc2)cc1` was tested. Which Potency did it give?
A: The Potency was “inactive”.

Q: How did the Potency turn out when `CN(C)C(=S)SC(=S)N(C)C` was run?
A: Its Potency is “inactive”.

Q: Which Potency does the source give for `CO/N=C1\CN(c2nc3c(cc2F)c(=O)c(C(=O)O)cn3C2CC2)CC1CN` (centres undefined) here?
A: The Potency was “inactive”.

Q: With `COc1cc2c(cc1OC)C(=O)C(CC1CCN(Cc3ccccc3)CC1)C2` (centres undefined) as the compound, how does the Potency read?
A: Its Potency is “inactive”.

Q: Which Potency does the source give for `CCCCCCCCCCOCC(O)CN` (centres undefined) here?
A: Its Potency is “inactive”.

Q: With `CCOC(=O)COc1ccc2c(C)c(CCN(CC)CC)c(=O)oc2c1Cl` as the compound, how does the Potency read?
A: Its Potency is “inactive”.

Q: With `CCN(CC)CCNC(=O)COc1ccc(Cl)cc1` as the compound, how does the Potency read?
A: The Potency was “inactive”.

Q: `COC(=O)[C@H]1[C@H]2C[C@H]3c4[nH]c5ccccc5c4CCN3C[C@H]2CC[C@@H]1O` was tested. Which Potency did it give?
A: The Potency was “inactive”.

Q: Which Potency does the source give for `CC(C)NC[C@@H](O)COc1cccc2ccccc12` here?
A: The Potency was “inactive”.

Q: Which Potency does the source give for `CN1CCN(CCCN2c3ccccc3Sc3ccc(S(=O)(=O)N(C)C)cc32)CC1` here?
A: Its Potency is “inactive”.

Q: How did the Potency turn out when `NC(CS)C(=O)O` (centres undefined) was run?
A: Its Potency is “inactive”.

Q: For `O=C(CCCN1CCC(O)(c2ccc(Br)cc2)CC1)c1ccc(F)cc1`, which Potency is on record?
A: Its Potency is “inactive”.

Q: How did the Potency turn out when `O=C(Nc1ccc(Oc2ccc(Cl)cc2)c(Cl)c1)c1cc(I)cc(I)c1O` was run?
A: The Potency was “inactive”.

Q: How did the Potency turn out when `c1ccc(-c2ccc(C(c3ccccc3)n3ccnc3)cc2)cc1` (centres undefined) was run?
A: Its Potency is “inactive”.

Q: Which Potency does the source give for `CCOC(=O)/C=C(C)/C=C/C=C(C)/C=C/c1c(C)cc(OC)c(C)c1C` here?
A: Its Potency is “inactive”.

Q: Which Potency does the source give for `CC(C)N=C(N)/N=C(\N)Nc1ccc(Cl)cc1` here?
A: Its Potency is 2.28 µM (active).

Q: `CN(C)CC/C=C1\c2ccccc2Sc2ccc(Cl)cc21` was tested. Which Potency did it give?
A: The Potency was “inactive”.

Q: How did the Potency turn out when `O=c1c(-c2ccccc2)c1-c1ccccc1` was run?
A: The Potency was “inactive”.

Q: `O=C1OCCN1/N=C/c1ccc([N+](=O)[O-])o1` was tested. Which Potency did it give?
A: The Potency was “inactive”.
